Test results reported in PubChem BioAssay AID1159580 (chemical genetic matrix, 2015).
Values joined by “and” are separate entries in the source; they are usually repeats but may differ in a detail not shown here. Equal values may be shown once. Screen size: about 5,500 compounds; about 2,000 (36%) were called active. Another 18% or so got no clear call; they are omitted. Rule as the data show it: active = normalized growth mostly below about 0.91 (no sharp cut-off); inconclusive = no clear call, values can overlap the other calls; inactive = mostly above about 0.92. This is one part of the list.

Assay: chemical genetic growth profiling, strain panel (AID 1159580);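 also: tested at 20 µM; growth read once vehicle control cultures reached saturation at 30 °C; 1 = growth at the plate median or of vehicle wells; lower values mean less growth of the strain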
Settings: S. cerevisiae deletion strains, growth OD

Measured: normalized growth

COc1cc([C@@H]2c3cc4c(cc3[C@H](O)[C@H]3COC(=O)[C@@H]23)OCO4)cc(OC)c1OC
inactive: locus YAL021C, strain ccr4, stronger effect = lower value 1 | locus YAL026C, strain drs2, stronger effect = lower value 1.03 | locus YAL030W, strain snc1, stronger effect = lower value 1.02 | locus YBL061C, strain skt5, stronger effect = lower value 1 | locus YBR009C, strain hhf1, stronger effect = lower value 1 | locus YBR021W, strain FUR4, stronger effect = lower value 1.04 | locus YBR023C, strain chs3, stronger effect = lower value 1.02 | locus YBR171W, strain sec66, stronger effect = lower value 1.02 | locus YBR229C, strain ROT2, stronger effect = lower value 1 | locus YBR231C, strain swc5, stronger effect = lower value 1.02 | locus YBR279W, strain paf1, stronger effect = lower value 1.02 | locus YCL011C, strain gbp2, stronger effect = lower value 1.02 | locus YCL016C, strain dcc1, stronger effect = lower value 1.01 | locus YCL029C, strain bik1, stronger effect = lower value 0.983 | locus YCL069W, strain vba3, stronger effect = lower value 1.02 | locus YCR088W, strain abp1, stronger effect = lower value 1.02 | locus YDL005C, strain med2, stronger effect = lower value 1.02 | locus YDL035C, strain GPR1, stronger effect = lower value 0.991 | locus YDL040C, strain nat1, stronger effect = lower value 1.02 | locus YDL074C, strain BRE1, stronger effect = lower value 0.949 | locus YDL101C, strain DUN1, stronger effect = lower value 1.01 | locus YDL134C, strain PPH21, stronger effect = lower value 1.03 | locus YDL185W, strain tfp1, stronger effect = lower value 0.945 | locus YDL192W, strain arf1, stronger effect = lower value 1.01 | locus YDR001C, strain nth1, stronger effect = lower value 1.02 | locus YDR069C, strain doa4, stronger effect = lower value 1.03 | locus YDR101C, strain arx1, stronger effect = lower value 0.98 | locus YDR137W, strain rgp1, stronger effect = lower value 1.05 | locus YDR159W, strain sac3, stronger effect = lower value 1.03 | locus YDR162C, strain NBP2, stronger effect = lower value 1.01 | locus YDR195W, strain ref2 1.04 | locus YDR297W, strain sur2, stronger effect = lower value 1.03 | locus YDR318W, strain mcm21, stronger effect = lower value 0.999 | locus YDR334W, strain swr1, stronger effect = lower value 1.02 | locus YDR335W, strain msn5, stronger effect = lower value 1.02 | locus YDR388W, stronger effect = lower value 0.988 | locus YDR392W, strain spt3, stronger effect = lower value 0.989 | locus YDR502C, strain sam2, stronger effect = lower value 0.989 | locus YEL003W, strain gim4, stronger effect = lower value 1.02 | locus YEL037C, strain rad23, stronger effect = lower value 1.01 | locus YEL061C, strain CIN8 (second series), stronger effect = lower value 1.02 | locus YEL061C, strain CIN8, stronger effect = lower value 1.01 | locus YER015W, strain faa2, stronger effect = lower value 1.02 | locus YER016W, strain bim1, stronger effect = lower value 1.02 | locus YER110C, stronger effect = lower value 0.98 | locus YER111C, strain swi4, stronger effect = lower value 1.01 | locus YER155C, strain BEM2 (second series), stronger effect = lower value 1.02 | locus YER155C, strain BEM2, stronger effect = lower value 0.986 | locus YER167W, strain BCK2, stronger effect = lower value 1 | locus YFR010W, strain ubp6, stronger effect = lower value 1.02 | locus YGL078C, strain dbp3, stronger effect = lower value 0.972 | locus YGL086W, strain mad1, stronger effect = lower value 0.983 | locus YGL167C, strain pmr1, stronger effect = lower value 1.02 | locus YGL173C, strain kem1, stronger effect = lower value 1.02 | locus YGL227W, strain vid30, stronger effect = lower value 1.03 | locus YGL240W, strain doc1, stronger effect = lower value 1.03 | locus YGL248W, strain PDE1, stronger effect = lower value 1.03 | locus YGL253W, strain hxk2, stronger effect = lower value 1.02 | locus YGR135W, strain pre9, stronger effect = lower value 1.02 | locus YGR229C, strain SMI1, stronger effect = lower value 1.02 | locus YGR252W, strain gcn5, stronger effect = lower value 1.17 | locus YHR013C, strain ard1, stronger effect = lower value 1.03 | locus YHR027C, strain rpn1, stronger effect = lower value 1.02 | locus YHR030C, strain SLT2, stronger effect = lower value 0.987 and 0.98 | locus YHR079C, strain IRE1 (second series), stronger effect = lower value 0.983 | locus YHR079C, strain IRE1, stronger effect = lower value 0.983 | locus YHR094C, strain hxt1, stronger effect = lower value 0.999 | locus YHR129C, strain ARP1, stronger effect = lower value 1.01 | locus YHR142W, strain chs7, stronger effect = lower value 1.03 | locus YHR200W, strain rpn10, stronger effect = lower value 0.976 | locus YIL066C, strain RNR3, stronger effect = lower value 1.01 | locus YIL073C, strain SPO22, stronger effect = lower value 0.961 | locus YIL125W, strain kgd1, stronger effect = lower value 0.994 | locus YIR030C, strain dcg1, stronger effect = lower value 0.995 | locus YJL092W, strain hpr5, stronger effect = lower value 1.02 | locus YJL095W, strain BCK1 (second series), stronger effect = lower value 1.02 | locus YJL095W, strain BCK1, stronger effect = lower value 1.05 and 0.988 | locus YJL115W, strain asf1, stronger effect = lower value 1.04 | locus YJL129C, strain trk1, stronger effect = lower value 1.04 | locus YJL134W, strain LCB3, stronger effect = lower value 0.986 | locus YJL154C, strain vps35, stronger effect = lower value 1.01 | locus YJL164C, strain tpk1, stronger effect = lower value 1 | locus YJL166W, strain qcr8, stronger effect = lower value 1.03 | locus YJL168C, strain set2, stronger effect = lower value 0.989 | locus YJL187C, strain SWE1 (second series), stronger effect = lower value 1.01 | locus YJR043C, strain POL32, stronger effect = lower value 1.01 | locus YJR066W, strain TOR1, stronger effect = lower value 0.917
